Reference: PubChem BioAssay (EPA / NIEHS)
The source holds several records for some structures; these can differ, active in one and inactive in another. The source made the active and inactive calls. Rule for the calls: active = hit-call score of the fitted dose curve at least 0.9, where 1 is the maximum; inactive = score below 0.9.

Experiment: ATG_ISRE_CIS: Attagene CIS-FACTORIAL HepG2 Assay for human Interferon Regulatory Factor 1 (IRF1) binding to an Interferon-Stimulated Response Element (ISRE) (AID 2282948)
Details: HepG2 ISRE cis-reporter (Attagene), mRNA transcription readout; actives raise or lower the signal
Procedure: ATG_CIS is a cell-based, multiplexed-readout assay that uses HepG2, a human liver cell line, with measurements taken at 24 hours after chemical dosing in a 24-well plate.ATG_ISRE_CIS is one of 52 assay component(s) measured or calculated from the ATG_CIS assay. It is designed to make measurements of mRNA induction, a form of inducible reporter, as detected with fluorescence intensity signals by Reverse transcription polymerase chain reaction (RT-PCR) and Capillary electrophoresis technology.Data from the assay component ATG_ISRE_CIS was analyzed into 1 assay endpoint. This assay endpoint, ATG_ISRE_CIS, was analyzed with bidirectional fitting relative to DMSO as the negative control and baseline of activity. Using a type of inducible reporter, measures of mRNA for gain or loss-of-signal activity can be used to understand the reporter gene at the transcription factor-level as they relate to the gene IRF1. Furthermore, this assay endpoint can be referred to as a primary readout, because this assay has produced multiple assay endpoints where this one serves a reporter gene function. To generalize the intended target to other relatable targets, this assay endpoint is annotated to the dna binding intended target family, where the subfamily is interferon regulatory factors.
Human liver HepG2 cells are transiently transfected with multiple reporter transcription units (MRTUs) in 6-well plates using FuGene 6 reagent (Roche; 3 ml FuGene/1 mg DNA). The MRTU constructs are regulated by a cis-regulating element (promoter). […] A major difference between the CIS and TRANS system is that in CIS activities of endogenous TFs are measured, whereas the TRANS assay evaluates changes in activities of exogenous, chimeric NR-Gal4 proteins. […] At the end of 24 hour incubation, total RNA was isolated using TriZol reagent (Invitrogen). The isolated RNA is then reverse-transcribed using oligo(dT) primer and Mo-MLV reverse transcriptase (Invitrogen) with DNAse I (Ambion) treatment for 30 min. The one-tenth of the produced cDNA was amplified by PCR using Taq DNA polymerase (Invitrogen) and two reporter sequence-specific primers. The PCR products were fluorescently labeled by primer extension with 6-arboxyfluorescein (6-FAM) 5'-labeled reporter sequence-specific primer (2 min at 95 C, 20 s at 68 C and 10 min at 72 C) and these products were digested with 5U of HpaI (New England Biolabs) for 2h at 37 C. The fragments were purified using Qiaquick PCR columns (Qiagen), analyzed on an ABI 3130xL genetic analyzer (Applied Biosystems) with peak positions identified by using a set of X-rhodamine (ROX)-labeled MapMarker1000 molecular weight standards (BioVentures). The raw capillary electrophoresis data was processed using Attagraph software (Attagene).

Row | Compound | outcome | AC50
1 | c1cc[nH]c1 | inactive | 
2 | C=Cc1ccc(O)c(OC)c1 | inactive | 
3 | O=C(O)CCC(F)(F)C(F)(F)C(F)(F)C(F)(F)C(F)(F)F | inactive | 
4 | OCCN1CN(CCO)CN(CCO)C1 |  | 159 µM (active)
5 | C=CC(C)(CCC=C(C)C)OC(C)=O (stereo not given) | inactive | 
6 | CCc1cccc(CC)c1NC(=O)C(=O)O | inactive | 
7 | NCc1cccc(CN)c1 | inactive | 
8 | Cc1cccc2c1ccc1ccccc12 | inactive | 
9 | CCCCCCCCCCCC(=O)O | inactive | 146 µM (active)
10 | O=C1C=CC(=O)N1c1cccc(N2C(=O)C=CC2=O)c1 | inactive | 
11 | CC(C)c1c(C(=O)Nc2ccccc2)c(-c2ccccc2)c(-c2ccc(F)cc2)n1CC[C@@H](O)C[C@@H](O)CC(=O)O | inactive | 
12 | NS(=O)(=O)O | inactive | 
13 | CCC1CO1 (stereo not given) | inactive | 
14 | FC(F)(F)N1C(F)(F)C(F)(F)OC(F)(F)C1(F)F | inactive | 
15 | FC(F)(F)C(F)(F)C(F)(F)C(F)(F)I | inactive | 
16 | COC(=O)C(F)(F)C(F)(F)C(F)(F)C(F)(F)C(F)(F)F | inactive | 
17 | CC1COCc2cc3c(cc21)C(C)(C)C(C)C3(C)C (stereo not given) | inactive | 
18 | c1ccc(CNc2ncnc3c2ncn3C2CCCCO2)cc1 (stereo not given) | inactive | 
19 | C[N+](C)(CCCNS(=O)(=O)CCC(F)(F)C(F)(F)C(F)(F)C(F)(F)C(F)(F)C(F)(F)F)CC(=O)[O-] | inactive | 
20 | Oc1cccc2c(O)cccc12 | inactive | 

Row | Compound | outcome | AC50
21 | CCc1cccc(CC)c1N(COC)C(=O)CS(=O)(=O)O | inactive | 
22 | CC(C)(C)C1CCCCC1O (stereo not given) | inactive | 
23 | CC1CNCC(C)O1 (stereo not given) | inactive | 
24 | C=COC(=O)C(C)(C)CCCCCC | inactive | 
25 | N=C(N)c1ccc(OCCCCCOc2ccc(C(=N)N)cc2)cc1 |  | 57.9 µM (active)
26 | CCCCCCC(C)(C)C(=O)O | inactive | 
27 | O=CC(F)(F)C(F)(F)C(F)(F)F | inactive | 
28 | Oc1c(Cl)ccc(Cl)c1Cl | inactive | 
29 | FC1(F)C=CC(F)(F)C1(F)F | inactive | 
30 | CC(C)C=O | inactive | 
31 | CCCCCCCCCCCC | inactive | 
32 | O=S(=O)(O)c1ccccc1 | inactive | 
33 | C=CCOCC(CO)(CO)CO | inactive | 
34 | O=C(Nc1ccc(Cl)c(Cl)c1)c1cc(Cl)cc(Cl)c1O |  | 33.4 µM (active)
35 | CCN(CC)CC | inactive | 
36 | CCCCN(C)C | inactive | 
37 | CC(C)(O)C(=O)c1ccccc1 | inactive | 
38 | CNNCc1ccc(C(=O)NC(C)C)cc1 | inactive | 
39 | COC(=O)CC(C(C)=O)C(=O)OC (stereo not given) | inactive | 
